SARS PLP yeast: SARS-CoV PLP inhibition in yeast. S. cerevisiae expressing SARS-CoV PLpro, growth rescue. Potency, µM (series often up to 32.9 µM), inactives show at the highest dose activity, positive = growth rescue, most hits filed as activators. 0.19% of 330,000 active; calls by dose curve; also: potency is read from the fitted curve at half-maximal effect; 0% is about no effect; nearly all actives have a fitted effect of over 55% in size
CHX counter: counter-screen for Shiga toxin inhibitors: cycloheximide protein synthesis inhibition; cell reporter, cycloheximide protein synthesis inhibition counterscreen; 12% of 300,000 active; max response, %; AID 2314; in the data active = max response mostly above about 13%, no sharp cut-off; inactive = mostly below about 14%; also: read at 38.3 µM for the half of the compounds with a filed dose; 0% is about no effect
TbPYK inhibitor: inhibitors of Trypanosoma brucei pyruvate kinase; Q57TT1; TbPYK enzyme, Kinase-Glo Plus ATP luminescence, 45 min; Potency, µM (top dose mostly 76.8 µM), for inactives: at the top dose activity, negative = inhibition, hits mostly inhibitors; 0.12% of 410,000 active; AID 624173; also: potency is read from the fitted curve at half-maximal effect; % is scaled to controls: 0 for no effect and ±100 for the full control effect; nearly all actives have a fitted effect of over 50% in size
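T. brucei PYK with substrate was exposed to pin-transferred compounds across a concentration series, then started with 130 uM ADP (final). After 45 min at room temperature, Kinase-Glo Plus luminescence was read, normalized and curve-fitted.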
Shiga inhibitor: Shiga toxin inhibition; inhibition, % at 38.7 µM; 9.2% of 290,000 active; Vero cells, Shiga toxin protein synthesis inhibition reporter; in the data active = inhibition mostly above about 28%, no sharp cut-off; inactive = mostly below about 43%; also: 0% is about no effect
NS1 function inh: blocks influenza NS1 protein function | 0.4% of 270,000 active | AID 2326 | Potency, µM (top dose mostly 46.1 µM), for inactives: top-dose activity, positive = more growth; calls by dose curve; also: potency is read from the fitted curve at half-maximal effect; actives are rising curves; nearly all actives have a fitted effect of over 50% in size
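Growth recovery, yeast-based: influenza A NS1 expressed in S. cerevisiae causes slow growth, and suppressors are detected by OD600. The parent strain without NS1 is used as positive control.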
LmPK inh: LmPK (Leishmania mexicana) enzyme inhibition; 0.37% of 290,000 active; Q27686; Potency, µM (doses to about 57.5 µM), for inactives: at the highest dose activity change, negative = inhibition, most hits filed as inhibitors; purified LmPK, Kinase-Glo ATP luminescence, 1 h; also: potency is read from the fitted curve at half-maximal effect; % is scaled to controls: 0 for no effect and ±100 for the full control effect
Target sequence (Q27686 whole entry, looked up): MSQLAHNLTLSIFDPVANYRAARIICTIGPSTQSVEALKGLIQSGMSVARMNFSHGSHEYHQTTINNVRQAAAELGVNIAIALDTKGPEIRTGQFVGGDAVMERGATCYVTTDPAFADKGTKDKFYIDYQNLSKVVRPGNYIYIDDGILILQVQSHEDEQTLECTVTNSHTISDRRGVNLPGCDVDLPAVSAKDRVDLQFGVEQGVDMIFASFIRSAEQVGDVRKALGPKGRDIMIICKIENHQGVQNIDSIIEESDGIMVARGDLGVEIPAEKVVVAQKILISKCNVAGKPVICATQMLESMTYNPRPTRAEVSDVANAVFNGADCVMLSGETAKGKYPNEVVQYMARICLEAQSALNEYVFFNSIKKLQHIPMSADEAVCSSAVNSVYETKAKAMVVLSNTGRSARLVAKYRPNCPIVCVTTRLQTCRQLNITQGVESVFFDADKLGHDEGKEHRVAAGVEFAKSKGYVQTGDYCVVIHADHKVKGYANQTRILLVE
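In 50 mM imidazole pH 7.2 with 7 mM MgCl2, LmPK (0.1 nM) turned over PEP (0.5 mM) and ADP (0.1 mM) for 1 h at room temperature. Luciferase read-out of ATP.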
LmPK confirm: Blocks LmPK activity, confirmation assay; purified LmPK, Kinase-Glo ATP luminescence, 1 h; AID 2559; 40% of 150 active; Potency, µM (series often up to 57.5 µM), for inactives: at the highest dose activity change, negative = inhibition, most hits filed as inhibitors; shares compounds with LmPK inh;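 active = compounds giving a full or partial concentration-response curve, as inhibitors or activators; inconclusive = weak, top-dose-only or unclear curve responses; inactive = no response at any tested dose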
* = called active by the depositor; [ ] = remark or other dose. The sample as a whole holds a higher share of hits than the screen did. Unless noted, calls follow the shape of the dose curve; as a rule, active = well fitted curve in the direction sought with a large enough effect; inconclusive = small, poorly fitted or top-dose-only effect, or another doubt; inactive = no such curve, though single readings can be large; an effect the other way counts as inactive or inconclusive.

What do the screens show for `CC12CCC=CC1C(c1cccc([N+](=O)[O-])c1)N(Cc1ccccc1)C2=O` (stereo unspecified)?
CHX counter: 7; Shiga inhibitor: 16

What do the screens show for `C=CCNC(=S)NNC(=O)CC12CC3CC(CC(C3)C1)C2`?
SARS PLP yeast: -2%; CHX counter: 2; TbPYK inhibitor: -11%; Shiga inhibitor: 21; NS1 function inh: 4%; LmPK inh: 4%

What do the screens show for `CCn1cc(C(=O)NCCOC)c(=O)c2cc(S(=O)(=O)N3CCOCC3)ccc21`?
TbPYK inhibitor: 2%

What do the screens show for `CCN(CC)S(=O)(=O)c1ccc2c(c1)N(CC(=O)NCCCN1CCN(c3cc(Cl)ccc3C)CC1)C(=O)CO2`?
TbPYK inhibitor: 4%

Results for O=C(CCS(=O)(=O)c1ccccc1)Nc1ccccn1 ?
SARS PLP yeast: 0%; CHX counter: 8; TbPYK inhibitor: -9%; Shiga inhibitor: 9; NS1 function inh: 4%; LmPK inh: -2%

Results for Cc1ccc(C)c(OC2=NS(=O)(=O)c3ccccc32)c1 ?
SARS PLP yeast: 1%; CHX counter: 2; TbPYK inhibitor: -19%; Shiga inhibitor: -4; NS1 function inh: 4%; LmPK inh: 10µM*; LmPK confirm: inconclusive

How did O=C(NC(=S)Nc1nc2c(s1)CCCC2)c1ccc(C(=O)c2ccccc2)cc1 do in these assays?
SARS PLP yeast: -15%; CHX counter: 17; TbPYK inhibitor: -10%; Shiga inhibitor: 12; NS1 function inh: 12%; LmPK inh: 0%

How did Cc1ccc(C(=O)n2c(N)nc3ccccc32)cc1 do in these assays?
SARS PLP yeast: -2%; CHX counter: 4; TbPYK inhibitor: -25%; Shiga inhibitor: -21; NS1 function inh: -6%; LmPK inh: 5µM*; LmPK confirm: 33µM*

How did O=C(/C=C/Nc1ccccc1Br)c1ccccn1 do in these assays?
CHX counter: -7; TbPYK inhibitor: inconclusive; Shiga inhibitor: -20; NS1 function inh: -92%; LmPK inh: 5µM*; LmPK confirm: 21µM*

How did CC[n+]1c(C)sc2sc3ccccc3c21 do in these assays?
SARS PLP yeast: -5%; CHX counter: 1; Shiga inhibitor: 11; NS1 function inh: 16%; LmPK inh: 2.8µM*; LmPK confirm: 4.6µM*

Results for Cc1ccc2c(c1)N(CC(=O)NCc1cccs1)C(=O)C(C)O2 (stereo unspecified) ?
SARS PLP yeast: 1%; CHX counter: -3; TbPYK inhibitor: -3%; Shiga inhibitor: 12; NS1 function inh: -1%; LmPK inh: 1%

Results for O=C(Nc1ccc2c(c1)OCCO2)c1ccccn1 ?
SARS PLP yeast: -13%; CHX counter: 12*; TbPYK inhibitor: inconclusive; Shiga inhibitor: 31; NS1 function inh: 0%; LmPK inh: 5µM*; LmPK confirm: 18µM*

What do the screens show for `Cc1ccnc(NC(=O)c2cc3ccccc3oc2=O)c1`?
SARS PLP yeast: 4%; CHX counter: 27*; TbPYK inhibitor: -10%; Shiga inhibitor: 122*; NS1 function inh: -1%; LmPK inh: 7.9µM*; LmPK confirm: inconclusive

What do the screens show for `O=C(/C=C/c1ccc2c(c1)OCO2)c1ccccn1`?
SARS PLP yeast: -1%; CHX counter: 72*; TbPYK inhibitor: inconclusive; Shiga inhibitor: 97*; NS1 function inh: -54%; LmPK inh: 5µM*; LmPK confirm: 21µM*

How did Cc1cnccc1CN(C)Cc1cn(C)nc1-c1cccc(Cl)c1 do in these assays?
SARS PLP yeast: -1%; CHX counter: -3; TbPYK inhibitor: -9%; Shiga inhibitor: -9; NS1 function inh: 1%; LmPK inh: 8%; LmPK confirm: 0%

What do the screens show for `CCCCNc1nc(Oc2ccc(=O)n(C)n2)nc(N(C)C)n1`?
TbPYK inhibitor: 3%

What do the screens show for `CCN1/C(=C/c2ccc3cccc(C)c3[n+]2CC)Sc2ccccc21`?
SARS PLP yeast: -37%; CHX counter: -2; TbPYK inhibitor: -5%; Shiga inhibitor: 10; NS1 function inh: -178%; LmPK inh: -14%; LmPK confirm: -12%

Results for COc1ccc2oc(=O)c(-c3nnc(-c4ccc(C)cc4)o3)cc2c1 ?
TbPYK inhibitor: -1%

What do the screens show for `Cc1cnccc1CN(C)Cc1cn(C)nc1-c1ccc(Oc2ccccc2)cc1`?
SARS PLP yeast: -3%; CHX counter: -1; TbPYK inhibitor: -5%; Shiga inhibitor: -29; NS1 function inh: -4%; LmPK inh: -2%; LmPK confirm: -9%

How did CC1=NN(c2nc3ccccc3[nH]2)C(=O)/C1=C/N(C)C do in these assays?
SARS PLP yeast: -21%; CHX counter: -5; TbPYK inhibitor: inconclusive; Shiga inhibitor: 2; LmPK inh: 14µM*; LmPK confirm: 7.3µM*

What do the screens show for `O=C1C(Cl)=C(NC(=O)c2ccccc2)C(=O)C(Cl)=C1NC(=O)c1ccccc1`?
SARS PLP yeast: -11%; CHX counter: 18*; TbPYK inhibitor: inconclusive; Shiga inhibitor: 60; NS1 function inh: -64%; LmPK inh: 1.1µM*; LmPK confirm: inconclusive

Results for CC(=O)Oc1ccc(-c2nc(-c3cccnc3)no2)cc1 ?
SARS PLP yeast: -7%; CHX counter: 39*; TbPYK inhibitor: 0%; Shiga inhibitor: 41*; NS1 function inh: -19%; LmPK inh: 5µM*; LmPK confirm: 5.8µM*

What do the screens show for `CN(Cc1cn(C)nc1-c1cccc(Cl)c1)CC1CCCCO1` (stereo unspecified)?
SARS PLP yeast: 1%; CHX counter: -2; TbPYK inhibitor: -3%; Shiga inhibitor: -19; NS1 function inh: 2%; LmPK inh: 8%; LmPK confirm: -2%

Results for COC(=O)[C@]12CCCCC=C1N(Cc1ccccc1)C(=O)[C@H](CC(=O)NCCCCc1ccccc1)C2 ?
TbPYK inhibitor: 0%

Results for CC(C)c1ccc(OC(=O)c2cc(-c3ccccc3)on2)cc1 ?
TbPYK inhibitor: 0%

How did Cc1nc(N/N=C/c2ccccn2)sc1C do in these assays?
SARS PLP yeast: -86%; CHX counter: 7; TbPYK inhibitor: inconclusive; Shiga inhibitor: 0; NS1 function inh: -47%; LmPK inh: 10µM*; LmPK confirm: 18µM*

How did COc1ccc(N2CCN(CCNC(=O)Nc3ccc([N+](=O)[O-])cc3OC)CC2)cc1 do in these assays?
SARS PLP yeast: -1%; CHX counter: -1; TbPYK inhibitor: 3%; Shiga inhibitor: -3; NS1 function inh: 1%; LmPK inh: -8%

How did O=C(NC(=O)c1ccccc1)Nc1ccccn1 do in these assays?
SARS PLP yeast: 0%; CHX counter: 27; Shiga inhibitor: -2; NS1 function inh: -13%; LmPK inh: 4.5µM*; LmPK confirm: 13µM*

Results for O=C1c2ccccc2-c2nnc(-c3ccccc3)cc21 ?
SARS PLP yeast: -6%; CHX counter: 19*; TbPYK inhibitor: inconclusive; Shiga inhibitor: 72*; NS1 function inh: -32%; LmPK inh: 2.8µM*; LmPK confirm: 7.3µM*
